Source: PubChem
The entries come from a sample that favours hits as a whole.
Dicer processing: human Dicer pre-microRNA cleavage inhibition; Q9UPY3; cat-ELCCA pre-miR-21 Dicer processing, chemiluminescence; active compounds read high; z-score at 25 µM; 6% of 47,000 active; in the data active = z-score above about 3, passing the limit was not always enough;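 note: higher signal means more uncleaved substrate so more Dicer inhibition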
A number is an active result; n = inactive.

SMILES | Dicer processing
O=C(Cn1c(=O)sc2ccccc21)Nc1nccs1 | n
CCCNC(=O)c1nn2c(c1Cl)NC(c1cccs1)CC2C(F)(F)F (stereo not given) | n
COC(=O)c1ccc(C2Oc3ccccc3C3CC(c4ccccc4O)=NN32)cc1 (stereo not given) | n
O=C(NC1CCCC1)NS(=O)(=O)c1ccccc1Cl | 3.2
O=C(O)CCCC(=O)Nc1ccc(F)c(F)c1F | n
CS/C(=N\Nc1c(Cl)cc(Cl)cc1Cl)NC(=O)c1c(Cl)cccc1Cl | n
CCc1cccc(CC)c1NC(=O)C(Cl)Cl | n
COc1ccc(C2C(C#N)=C3N=C(N)c4ccccc4N3C3=C2C(=O)CC(C)(C)C3)cc1 (stereo not given) | n
COc1cc2nc(NC(=O)c3ccco3)sc(=O)c2cc1OC | n
CC(C)c1nnc(N2C(=O)c3oc4ccccc4c(=O)c3C2c2ccc(Cl)cc2)s1 (stereo not given) | n
CCc1ccc2oc3nc(N)c(C#N)cc3c(=O)c2c1 | n
CC1=C(C(=O)OCCOC(C)C)C(c2ccc(O)cc2)C2=C(CCCC2=O)N1 (stereo not given) | n
CCOc1ccc(C(Nc2ccccn2)c2ccc3ccc(C)nc3c2O)cc1C (stereo not given) | 3.5
CC(C)(C)c1ccc(NC(=O)Nc2nnc(C3CC3)s2)cc1 | n
Nc1nnc(SCc2ccccc2Cl)s1 | 11
O=C(CCC(=O)OCC(=O)c1cccs1)Nc1cccc2cccnc12 | 4.3
Cc1cc(C)c(C(=O)Nc2ccccc2)c(CC(C)(C)C(=O)O)c1 | 4.7
COc1ccccc1C1Nc2ccccc2-c2cc(C)nn21 (stereo not given) | n
CC1=C(C(=O)OCC2CCCO2)C(c2cccc(Br)c2)C2=C(CC(C)(C)CC2=O)N1 (stereo not given) | n
Cc1c(NC(=O)Nc2ccccc2)sc2nc(-c3ccc(Cl)cc3)nn12 | n
Cc1ccc(C(=O)c2oc3ccccc3c2N)cc1 | n
CCOc1ccc(C)cc1S(=O)(=O)n1ccnc1C | n
C=CCNc1nc(C2(C)CC3(CC(COCC(C)C)OC3=O)C(=O)O2)cs1 (stereo not given) | 3.1
NC(=O)NC(=O)Nc1ccccc1Cl | 6
CC1(C)C2CCC13CS(=O)(=O)N1OC13C2 (stereo not given) | n
SMILES | Dicer processing
COc1ccc(CCNC(=O)Cc2cc(OC)c(OC)cc2CO)cc1OC | n
CCOC(=O)C(NC(=O)c1ccccc1Cl)(Nc1ccccn1)C(F)(F)F (stereo not given) | 3.4
Cc1cc(C)c(NS(=O)(=O)c2cc([N+](=O)[O-])ccc2C)c(C)c1 | n
CC(=O)C(Sc1nc2ccccc2s1)C(C)=O | n
CCc1nc(-c2cc3ccccc3[nH]c2=O)no1 | n
COCCCNC(=S)N/N=C/c1cccc(OC)c1O | 4.2
CO/C(N)=N/C(=S)Nc1ccc(C(C)C)cc1 | n
Cc1cc(S(=O)(=O)Oc2c(Cl)cccc2Cl)cc(C)c1F | n
COC(=O)c1sc(N2C(=O)c3oc4cc(C)c(C)cc4c(=O)c3C2c2ccc(OC)cc2)nc1C (stereo not given) | n
COc1ccc(O)c(C2=Nc3ccccc3N=C(c3ccco3)C2)c1 | n
O=C(O)c1cccnc1C(=O)N1CCc2c([nH]c3ccccc23)C1C(F)(F)F (stereo not given) | n
O=c1cc(CSc2n[nH]c(=O)n2C2Cc3ccccc3C2)c2ccc(O)cc2o1 | n
COc1ccc(CCN2C(=O)c3cccc4c(Sc5ccccn5)ccc(c34)C2=O)cc1OC | n
CC1(C)Cc2c(C#N)c(SCCOc3ccccc3)nc(N3CCOCC3)c2CO1 | n
CC(=O)Nc1cc2cc(N)ccc2oc1=O | n
COc1ccc(-c2oc3ccccc3c(=O)c2OS(=O)(=O)c2cc(Cl)ccc2Cl)cc1 | n
Cc1ccc(C2C3C(=O)N(C(C)C)C(=O)C3ON2c2ccc(Cl)cc2)cc1 (stereo not given) | n
N#Cc1nn(-c2cccc(C(F)(F)F)c2)c(=O)[nH]c1=O | n
COC(=O)c1cc(Cl)cc(Cl)c1-c1c(Cl)cc(Cl)cc1C(=O)OC | n
NN/C(N)=N/C(N)=Nc1ccccc1F | n
CCCCC(=O)N(c1ccc2oc(=O)sc2c1)S(=O)(=O)c1cccs1 | n
O=C(c1cnc2cc(-c3ccccc3)nn2c1)c1cc(Cl)ccc1O | n
Cc1cc(NC(=O)c2ccc(Cl)cc2Cl)n(C(C)(C)C)n1 | n
CCC(C)NC(=O)CN1C(=O)NC2NC(=O)NC21 (stereo not given) | 4.5
O=C1CC(c2cccs2)CC2=C1C(c1ccc(Cl)cc1)Nc1ccccc1N2 (stereo not given) | n
SMILES | Dicer processing
COc1ccc(OC)c(C2C(C#N)=C(C)NC3=C2C(=O)CC(C)(C)C3)c1 (stereo not given) | n
CC(C)NC(=S)N1CCCN2C(=O)c3ccccc3C21 (stereo not given) | n
COc1ccc(C2SCCN2S(=O)(=O)c2ccc(C)cc2)cc1 (stereo not given) | n
COc1ccc(OC)c(NC(=O)CSc2nc3ccccc3nc2N2CCCC2)c1 | n
O=C1c2oc3ccccc3c(=O)c2C(c2ccc(F)cc2)N1CCCN1CCOCC1 (stereo not given) | n
Cc1cc(C(=O)N/N=C/N(C)C)nn1-c1c(Cl)cc(Cl)cc1Cl | n
COc1cc(/C=N/Nc2nc3ccccc3s2)cc(OC)c1OC | 3.5
CCCCCOC(=O)C1=C(C)NC2=C(C(=O)CC(C)(C)C2)C1c1cc2c(cc1Cl)OCO2 (stereo not given) | n
Clc1ccc(-n2ncnc2-c2ccccc2)cc1 | n
CC(C)(C)NC(=O)Cn1ccc(C(F)(F)F)n1 | n
CCCSc1nc(N2CCCC2)c2c(c1C#N)CC(C)(C)OC2 | 3.56
CCNc1nc(SCC(=O)OCC)nc2sc3c(c12)CCC(C)C3 (stereo not given) | n
CCOC(=O)CC(=O)CSc1nc(N)c2c3c(sc2n1)CCC3 | n
Cc1ccc(C(=O)CSc2nnc(-c3ccc4ccccc4c3)n2C)cc1 | n
Cc1ccc(S(=O)(=O)NCCc2ccc(S(N)(=O)=O)cc2)cc1 | n
CC(CC(=O)O)CC(=O)NCc1ccc(Cl)cc1 (stereo not given) | 3.27
Cc1nnc(N2C(=O)C(O)=C(C(=O)c3cccs3)C2c2ccccc2)s1 (stereo not given) | n
Cc1ccc(/C(O)=C2/C(=O)C(=O)N(CC(C)O)C2c2cccnc2)cc1 (stereo not given) | n
COC(=O)c1c(NC(=O)CCC(=O)O)sc2c1CC(C)(C)OC2 | n
COc1cccc(-c2cnc(Nc3ccc(F)cc3)s2)c1 | n
CCc1ccc2nc(Nc3nc(CSc4nnc(C)s4)cc(=O)[nH]3)nc(C)c2c1 | 3.1
CC(C)(C)C(=O)Nc1c(Cl)c(Cl)cc(Cl)c1Cl | n
